# From article PMC7862700, “An all-to-all approach to the identification of sequence-specific readers for epigenetic DNA modifications on cytosine”
# Key:
# Assay in all cases: DAPPL (digital affinity profiling via proximity ligation, sequencing); 10 mM Tris-HCl pH 7.5, 50 mM NaCl, 1 mM DTT, 4% glycerol, room temperature, 30 min; GST-TFs on glutathione beads, 16-mer random dsDNA library, 0.1% formaldehyde crosslink after washing; high values mean tight binding
# Settings in all cases: protein: recombinant; tags: N-terminal GST; dsDNA, one strand shown
# ELK1 = target: T1, ELK1 (Homo sapiens, UniProt P19419 1-428)
# T1 sequence: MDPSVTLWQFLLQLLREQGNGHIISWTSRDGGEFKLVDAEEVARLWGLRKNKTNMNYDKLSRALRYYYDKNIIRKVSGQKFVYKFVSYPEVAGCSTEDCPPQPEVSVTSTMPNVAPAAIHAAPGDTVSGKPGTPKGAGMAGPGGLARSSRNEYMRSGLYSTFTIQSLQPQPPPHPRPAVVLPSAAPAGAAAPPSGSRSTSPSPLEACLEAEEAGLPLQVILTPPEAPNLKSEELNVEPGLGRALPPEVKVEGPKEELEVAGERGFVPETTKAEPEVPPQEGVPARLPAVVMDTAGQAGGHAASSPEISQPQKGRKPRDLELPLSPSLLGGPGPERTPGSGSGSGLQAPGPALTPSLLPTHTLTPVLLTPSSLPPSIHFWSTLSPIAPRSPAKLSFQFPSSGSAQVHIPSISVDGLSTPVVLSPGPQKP
# Outline: (§1)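 GST fusions of human transcription factors were expressed in yeast and captured with glutathione beads. Once given DNA barcodes and pooled alongside a tag-only sample, they were incubated for 30 min at room temperature with 200 nmole of a random double-stranded 16-mer DNA library in Tris/NaCl/DTT/glycerol buffer, then washed, crosslinked (0.1% formaldehyde), proximity-ligated, PCR-amplified and sequenced on an Illumina NextSeq500. The binding signal of each hexamer is its read frequency for a factor divided by its frequency for the tag-only sample.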
# GABPA = target: T2, GABPA (Homo sapiens, UniProt Q06546 1-454)
# T2 sequence: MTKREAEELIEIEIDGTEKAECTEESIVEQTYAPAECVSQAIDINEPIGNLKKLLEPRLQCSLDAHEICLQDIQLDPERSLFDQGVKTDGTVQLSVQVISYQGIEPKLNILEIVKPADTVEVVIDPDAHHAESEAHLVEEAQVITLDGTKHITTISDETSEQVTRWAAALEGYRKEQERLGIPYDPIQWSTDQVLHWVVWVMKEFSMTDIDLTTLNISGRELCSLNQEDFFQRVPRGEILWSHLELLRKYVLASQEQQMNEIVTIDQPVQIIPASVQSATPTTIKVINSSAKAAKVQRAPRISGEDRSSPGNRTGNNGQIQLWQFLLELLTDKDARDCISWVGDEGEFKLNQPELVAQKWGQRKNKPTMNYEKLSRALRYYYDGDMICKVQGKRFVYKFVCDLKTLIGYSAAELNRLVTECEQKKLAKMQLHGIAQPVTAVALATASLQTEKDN
# Outline: as §1
# ERG = target: T3, ERG (Homo sapiens, UniProt P11308 1-479)
# T3 sequence: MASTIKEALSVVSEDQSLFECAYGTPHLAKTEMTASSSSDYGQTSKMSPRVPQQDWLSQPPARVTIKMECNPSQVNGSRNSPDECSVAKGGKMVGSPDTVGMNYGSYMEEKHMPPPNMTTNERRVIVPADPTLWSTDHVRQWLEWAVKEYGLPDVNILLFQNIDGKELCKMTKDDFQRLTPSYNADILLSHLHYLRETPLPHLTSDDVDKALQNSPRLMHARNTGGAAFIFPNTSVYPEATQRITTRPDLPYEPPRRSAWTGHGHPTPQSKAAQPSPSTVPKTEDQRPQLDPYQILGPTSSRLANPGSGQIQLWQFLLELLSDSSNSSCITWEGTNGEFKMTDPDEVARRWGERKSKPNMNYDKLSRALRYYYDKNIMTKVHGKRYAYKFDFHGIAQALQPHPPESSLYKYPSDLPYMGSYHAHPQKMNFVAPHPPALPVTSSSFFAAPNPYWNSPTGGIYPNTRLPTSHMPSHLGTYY
# Outline: as §1
# ELF1 = ELF1 (Homo sapiens, UniProt P32519 1-619)
# Outline: as §1
# EHF = target: T4, EHF (Homo sapiens, UniProt Q9NZC4 1-300)
# T4 sequence: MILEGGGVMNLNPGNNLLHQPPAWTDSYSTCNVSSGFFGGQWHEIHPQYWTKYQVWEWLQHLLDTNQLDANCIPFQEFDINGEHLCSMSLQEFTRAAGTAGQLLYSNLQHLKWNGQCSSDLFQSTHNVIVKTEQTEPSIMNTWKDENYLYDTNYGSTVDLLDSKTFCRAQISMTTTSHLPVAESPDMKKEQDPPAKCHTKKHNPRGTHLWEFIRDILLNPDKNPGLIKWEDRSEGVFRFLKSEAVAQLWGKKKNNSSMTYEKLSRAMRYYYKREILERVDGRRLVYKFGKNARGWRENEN
# Outline: as §1
# SPIB = SPIB (Homo sapiens, UniProt Q01892 1-262)
# Outline: as §1
# ELK3 = target: T5, ELK3 (Homo sapiens, UniProt P41970 1-407)
# T5 sequence: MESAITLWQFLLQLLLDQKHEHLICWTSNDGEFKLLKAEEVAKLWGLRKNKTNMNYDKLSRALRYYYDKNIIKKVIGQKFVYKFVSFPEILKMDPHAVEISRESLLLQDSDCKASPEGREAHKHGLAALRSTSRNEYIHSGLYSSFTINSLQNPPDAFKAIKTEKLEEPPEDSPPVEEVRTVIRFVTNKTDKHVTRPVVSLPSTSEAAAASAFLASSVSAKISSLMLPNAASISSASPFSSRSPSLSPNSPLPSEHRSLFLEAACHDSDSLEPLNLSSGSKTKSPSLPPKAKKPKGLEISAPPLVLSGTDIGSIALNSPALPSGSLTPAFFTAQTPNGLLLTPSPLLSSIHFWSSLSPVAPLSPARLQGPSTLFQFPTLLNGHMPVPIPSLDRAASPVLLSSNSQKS
# Outline: as §1
# FEV = target: T6, FEV (Homo sapiens, UniProt Q99581 1-238)
# T6 sequence: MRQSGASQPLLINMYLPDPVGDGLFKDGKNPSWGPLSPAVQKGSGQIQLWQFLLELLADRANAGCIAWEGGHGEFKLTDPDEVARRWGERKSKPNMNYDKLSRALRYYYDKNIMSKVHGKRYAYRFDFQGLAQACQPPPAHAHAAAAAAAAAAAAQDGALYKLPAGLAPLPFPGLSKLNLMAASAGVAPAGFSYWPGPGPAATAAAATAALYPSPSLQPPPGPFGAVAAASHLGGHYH
# Outline: as §1
# ETV5 = ETV5 (Homo sapiens, UniProt P41161 1-510)
# Outline: as §1
# ELF4 = ELF4 (Homo sapiens, UniProt Q99607 1-663)
# Outline: as §1
# ELK4 = target: T7, ELK4 (Homo sapiens, UniProt P28324-2 1-405)
# T7 sequence: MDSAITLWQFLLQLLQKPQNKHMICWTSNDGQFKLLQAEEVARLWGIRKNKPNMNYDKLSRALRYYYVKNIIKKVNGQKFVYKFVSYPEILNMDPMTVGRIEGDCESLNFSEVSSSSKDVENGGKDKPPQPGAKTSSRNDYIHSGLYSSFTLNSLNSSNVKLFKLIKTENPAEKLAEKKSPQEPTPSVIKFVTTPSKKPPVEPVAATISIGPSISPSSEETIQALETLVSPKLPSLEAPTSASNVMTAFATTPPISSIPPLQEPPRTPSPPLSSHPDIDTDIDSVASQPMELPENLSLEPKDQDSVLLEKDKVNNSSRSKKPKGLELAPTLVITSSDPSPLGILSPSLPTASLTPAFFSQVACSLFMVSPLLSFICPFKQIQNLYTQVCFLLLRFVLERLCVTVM
# Outline: as §1
# ETV1 = ETV1 (Homo sapiens, UniProt P50549 1-477)
# Outline: as §1
# ERF = target: T8, ERF (Homo sapiens, UniProt P50548 1-548)
# T8 sequence: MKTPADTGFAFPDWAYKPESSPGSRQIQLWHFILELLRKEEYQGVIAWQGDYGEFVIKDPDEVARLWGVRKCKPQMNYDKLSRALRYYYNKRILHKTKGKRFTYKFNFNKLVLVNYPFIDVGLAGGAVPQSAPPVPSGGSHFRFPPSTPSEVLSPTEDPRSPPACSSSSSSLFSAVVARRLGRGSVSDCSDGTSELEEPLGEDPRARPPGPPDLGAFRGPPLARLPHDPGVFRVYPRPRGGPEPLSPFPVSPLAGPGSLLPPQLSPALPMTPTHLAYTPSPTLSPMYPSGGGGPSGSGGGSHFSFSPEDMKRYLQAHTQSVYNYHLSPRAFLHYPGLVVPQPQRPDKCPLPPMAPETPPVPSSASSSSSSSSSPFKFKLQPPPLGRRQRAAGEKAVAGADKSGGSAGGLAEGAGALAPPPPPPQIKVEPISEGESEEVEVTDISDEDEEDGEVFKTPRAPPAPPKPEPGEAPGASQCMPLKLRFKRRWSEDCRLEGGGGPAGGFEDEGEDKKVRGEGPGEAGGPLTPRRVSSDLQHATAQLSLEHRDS
# Outline: as §1
# ETV3L = target: T9, ETV3L (Homo sapiens, UniProt Q6ZN32 1-361)
# T9 sequence: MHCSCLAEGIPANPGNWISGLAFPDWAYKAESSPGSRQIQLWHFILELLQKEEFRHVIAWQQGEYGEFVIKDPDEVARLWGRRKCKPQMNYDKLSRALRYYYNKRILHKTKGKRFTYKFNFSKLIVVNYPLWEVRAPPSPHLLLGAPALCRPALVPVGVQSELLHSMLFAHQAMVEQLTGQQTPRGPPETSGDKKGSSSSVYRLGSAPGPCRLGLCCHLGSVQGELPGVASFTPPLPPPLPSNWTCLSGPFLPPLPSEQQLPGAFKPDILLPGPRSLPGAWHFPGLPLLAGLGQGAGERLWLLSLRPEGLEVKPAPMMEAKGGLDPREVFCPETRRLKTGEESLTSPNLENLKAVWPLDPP
# Outline: as §1
# ETS2 = target: T10, ETS2 (Homo sapiens, UniProt P15036 1-469)
# T10 sequence: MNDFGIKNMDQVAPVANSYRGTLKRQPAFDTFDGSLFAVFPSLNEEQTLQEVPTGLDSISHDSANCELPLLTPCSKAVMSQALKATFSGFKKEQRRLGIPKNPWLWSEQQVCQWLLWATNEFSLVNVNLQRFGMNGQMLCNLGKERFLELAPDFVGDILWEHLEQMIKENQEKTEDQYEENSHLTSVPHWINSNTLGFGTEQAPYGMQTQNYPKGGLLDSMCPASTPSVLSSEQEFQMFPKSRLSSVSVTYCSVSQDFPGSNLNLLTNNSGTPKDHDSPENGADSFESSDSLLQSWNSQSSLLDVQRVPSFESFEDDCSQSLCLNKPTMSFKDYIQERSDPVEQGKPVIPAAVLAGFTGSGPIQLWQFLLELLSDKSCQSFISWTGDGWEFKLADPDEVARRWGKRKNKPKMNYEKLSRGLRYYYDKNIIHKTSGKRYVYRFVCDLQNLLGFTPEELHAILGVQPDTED
# Outline: as §1
# SPDEF = target: T11, SPDEF (Homo sapiens, UniProt O95238 1-335)
# T11 sequence: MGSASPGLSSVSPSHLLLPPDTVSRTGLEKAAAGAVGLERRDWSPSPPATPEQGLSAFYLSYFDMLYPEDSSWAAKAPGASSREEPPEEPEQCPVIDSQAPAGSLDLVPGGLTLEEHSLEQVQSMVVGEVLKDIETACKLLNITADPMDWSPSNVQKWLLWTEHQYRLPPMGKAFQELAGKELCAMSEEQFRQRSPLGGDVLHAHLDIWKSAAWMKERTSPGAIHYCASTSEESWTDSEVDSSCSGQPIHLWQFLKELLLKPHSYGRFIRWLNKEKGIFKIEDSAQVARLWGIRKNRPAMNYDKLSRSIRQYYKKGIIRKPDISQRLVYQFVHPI
# Outline: as §1
# ETV7 = target: T12, ETV7 (Homo sapiens, UniProt Q9Y603 1-341)
# T12 sequence: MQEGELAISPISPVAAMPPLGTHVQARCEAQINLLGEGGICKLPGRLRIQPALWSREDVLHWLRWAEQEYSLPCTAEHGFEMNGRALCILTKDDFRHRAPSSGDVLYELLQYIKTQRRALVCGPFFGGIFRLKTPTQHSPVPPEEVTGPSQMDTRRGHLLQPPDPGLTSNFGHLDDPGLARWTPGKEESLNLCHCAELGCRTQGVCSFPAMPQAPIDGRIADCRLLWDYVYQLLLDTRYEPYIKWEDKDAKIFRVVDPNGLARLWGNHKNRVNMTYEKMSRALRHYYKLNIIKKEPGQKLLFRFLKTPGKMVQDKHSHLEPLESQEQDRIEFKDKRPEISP
# Outline: as §1
# ETV3 = target: T13, ETV3 (Homo sapiens, UniProt P41162-2 1-143)
# T13 sequence: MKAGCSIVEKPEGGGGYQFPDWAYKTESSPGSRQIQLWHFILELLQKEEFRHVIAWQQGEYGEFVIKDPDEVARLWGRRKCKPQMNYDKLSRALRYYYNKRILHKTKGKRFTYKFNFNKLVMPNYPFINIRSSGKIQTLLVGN
# Outline: as §1
# Sequence of ETV5 (P41161 whole entry): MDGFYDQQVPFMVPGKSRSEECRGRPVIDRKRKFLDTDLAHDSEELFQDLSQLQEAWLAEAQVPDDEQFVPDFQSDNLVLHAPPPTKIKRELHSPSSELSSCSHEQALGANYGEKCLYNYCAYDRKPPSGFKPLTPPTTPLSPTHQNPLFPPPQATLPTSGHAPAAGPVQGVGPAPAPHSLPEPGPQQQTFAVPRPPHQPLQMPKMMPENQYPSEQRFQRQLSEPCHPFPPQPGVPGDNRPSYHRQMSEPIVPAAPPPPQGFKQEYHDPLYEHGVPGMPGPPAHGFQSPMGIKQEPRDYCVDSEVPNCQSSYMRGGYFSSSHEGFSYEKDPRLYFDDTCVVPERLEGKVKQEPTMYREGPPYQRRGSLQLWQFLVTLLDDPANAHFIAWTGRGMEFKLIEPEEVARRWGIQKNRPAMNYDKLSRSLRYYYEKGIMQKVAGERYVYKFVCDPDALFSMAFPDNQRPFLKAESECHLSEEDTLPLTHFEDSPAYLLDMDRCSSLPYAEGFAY
# Sequence of ETV1 (P50549 whole entry): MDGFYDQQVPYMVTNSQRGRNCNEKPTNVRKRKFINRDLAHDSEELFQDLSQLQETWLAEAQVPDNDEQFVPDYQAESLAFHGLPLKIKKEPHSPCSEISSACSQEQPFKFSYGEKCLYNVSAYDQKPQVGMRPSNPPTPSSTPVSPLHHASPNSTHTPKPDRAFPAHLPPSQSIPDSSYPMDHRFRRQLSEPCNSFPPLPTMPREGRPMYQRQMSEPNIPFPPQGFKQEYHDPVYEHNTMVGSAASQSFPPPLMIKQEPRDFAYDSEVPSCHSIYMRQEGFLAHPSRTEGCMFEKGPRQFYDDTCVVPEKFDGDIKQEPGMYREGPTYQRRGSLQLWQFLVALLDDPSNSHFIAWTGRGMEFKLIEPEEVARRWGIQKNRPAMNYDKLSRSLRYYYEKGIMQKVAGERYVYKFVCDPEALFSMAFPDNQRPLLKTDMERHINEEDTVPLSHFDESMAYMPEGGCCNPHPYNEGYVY
# Sequence of ELF4 (Q99607 whole entry): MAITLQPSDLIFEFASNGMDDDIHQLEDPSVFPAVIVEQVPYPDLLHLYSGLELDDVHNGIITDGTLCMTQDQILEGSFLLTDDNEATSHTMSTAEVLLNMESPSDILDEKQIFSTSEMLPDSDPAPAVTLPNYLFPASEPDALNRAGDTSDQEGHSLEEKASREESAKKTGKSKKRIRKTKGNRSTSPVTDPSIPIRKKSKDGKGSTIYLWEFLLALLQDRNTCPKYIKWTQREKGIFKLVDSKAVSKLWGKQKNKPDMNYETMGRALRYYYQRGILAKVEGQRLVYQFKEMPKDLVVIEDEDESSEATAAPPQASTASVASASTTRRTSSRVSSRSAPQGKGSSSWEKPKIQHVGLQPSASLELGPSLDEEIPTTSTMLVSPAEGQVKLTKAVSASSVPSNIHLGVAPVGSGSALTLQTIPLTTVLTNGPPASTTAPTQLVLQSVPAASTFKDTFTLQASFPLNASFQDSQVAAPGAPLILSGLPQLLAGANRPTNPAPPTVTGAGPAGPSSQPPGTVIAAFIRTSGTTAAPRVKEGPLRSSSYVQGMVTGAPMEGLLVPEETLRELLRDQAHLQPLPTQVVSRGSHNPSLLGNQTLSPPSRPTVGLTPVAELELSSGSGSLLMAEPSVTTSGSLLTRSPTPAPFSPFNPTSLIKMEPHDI
# Sequence of SPIB (Q01892 whole entry): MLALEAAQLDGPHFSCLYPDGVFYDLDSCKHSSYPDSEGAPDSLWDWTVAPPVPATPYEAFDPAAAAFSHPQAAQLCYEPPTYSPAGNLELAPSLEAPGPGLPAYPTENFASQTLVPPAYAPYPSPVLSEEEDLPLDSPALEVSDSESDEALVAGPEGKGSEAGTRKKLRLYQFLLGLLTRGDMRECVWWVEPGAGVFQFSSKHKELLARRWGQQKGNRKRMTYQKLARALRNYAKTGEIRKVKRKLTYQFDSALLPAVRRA
# Sequence of ELF1 (P32519 whole entry): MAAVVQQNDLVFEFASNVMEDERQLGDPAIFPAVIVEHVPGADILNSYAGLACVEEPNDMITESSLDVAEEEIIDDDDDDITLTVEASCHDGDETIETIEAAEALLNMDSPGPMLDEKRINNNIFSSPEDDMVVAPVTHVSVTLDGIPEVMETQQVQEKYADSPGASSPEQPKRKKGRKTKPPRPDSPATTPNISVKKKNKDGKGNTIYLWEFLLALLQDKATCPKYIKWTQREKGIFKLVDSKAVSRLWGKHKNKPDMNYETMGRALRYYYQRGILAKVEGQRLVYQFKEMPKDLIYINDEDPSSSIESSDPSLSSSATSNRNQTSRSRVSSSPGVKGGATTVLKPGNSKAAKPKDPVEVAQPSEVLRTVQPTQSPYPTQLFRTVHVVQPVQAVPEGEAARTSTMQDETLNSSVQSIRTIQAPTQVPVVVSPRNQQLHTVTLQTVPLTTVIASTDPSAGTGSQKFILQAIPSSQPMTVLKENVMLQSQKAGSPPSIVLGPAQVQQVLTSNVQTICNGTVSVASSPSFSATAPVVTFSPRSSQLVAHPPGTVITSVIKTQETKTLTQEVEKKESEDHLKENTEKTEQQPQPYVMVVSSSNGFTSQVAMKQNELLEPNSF
sequence,measurement,setting,value
TGCAGC,binding signal,ELK1,"1.07 fold enrichment (6-mer frequency, TF over GST control)"
same,binding signal,GABPA,"1.16 fold enrichment (6-mer frequency, TF over GST control)"
same,binding signal,ERG,"1.06 fold enrichment (6-mer frequency, TF over GST control)"
same,binding signal,ELF1,"1.09 fold enrichment (6-mer frequency, TF over GST control)"
same,binding signal,EHF,"1.09 fold enrichment (6-mer frequency, TF over GST control)"
same,binding signal,SPIB,"1.17 fold enrichment (6-mer frequency, TF over GST control)"
same,binding signal,ELK3,"1.07 fold enrichment (6-mer frequency, TF over GST control)"
same,binding signal,FEV,"1.08 fold enrichment (6-mer frequency, TF over GST control)"
same,binding signal,ETV5,"1.03 fold enrichment (6-mer frequency, TF over GST control)"
same,binding signal,ELF4,"1.1 fold enrichment (6-mer frequency, TF over GST control)"
same,binding signal,ELK4,"1.15 fold enrichment (6-mer frequency, TF over GST control)"
same,binding signal,ETV1,"1.02 fold enrichment (6-mer frequency, TF over GST control)"
same,binding signal,ERF,"1.13 fold enrichment (6-mer frequency, TF over GST control)"
same,binding signal,ETV3L,"1.07 fold enrichment (6-mer frequency, TF over GST control)"
same,binding signal,ETS2,"1.1 fold enrichment (6-mer frequency, TF over GST control)"
same,binding signal,SPDEF,"1.15 fold enrichment (6-mer frequency, TF over GST control)"
same,binding signal,ETV7,"1.04 fold enrichment (6-mer frequency, TF over GST control)"
same,binding signal,ETV3,"1.05 fold enrichment (6-mer frequency, TF over GST control)"
